Assay results reported in PubChem BioAssay AID1566 (Sanford-Burnham Center for Chemical Genomics, 2009).
In all, about 290,000 compounds went through this assay and about 1,800 (0.62%) were called active. This is one part of a sample in which actives are shown more often than they occur. A number with no mark means an inactive call. Rule as the data show it: active = inhibition above about 50%; inactive = the rest.

assay: inhibition of NOD2-driven NF-kB reporter – cell-based, luminescence, uHTS, HEK293 (AID 1566); conditions: HEK293 NOD2/NF-kB luciferase reporter, at 4 µM, active compounds read high

With `O=C(O)COc1ccc(-c2nccc(-c3cccs3)n2)cc1` the inhibition was 55.9% (active).
In the case of `Cc1nnsc1C(=O)NC1CCCc2c1cnn2-c1ccccc1F` (centres undefined), the inhibition is reported as 51.1% (active).
With `Cc1ccc(-c2cn3cc(C)ccc3n2)cc1` the inhibition was 71.8% (active).
For `c1ccc(-c2ccc(-c3nc(-c4ccccn4)no3)cc2)cc1`, the inhibition was 67% (active).
With `COc1ccc(-c2nc(-c3ccccn3)no2)cc1` the inhibition was 84% (active).
For `Cc1ccc(-c2nc(-c3ccccn3)no2)cc1`, the inhibition was 84.3% (active).
In the case of `CCCc1ccc(-c2ccc(/C=C/C(=O)O)cc2)nc1`, the inhibition is reported as 78.4% (active).
In the case of `COc1ccc(C(CNc2ncnc3sc(C)c(C)c23)N(C)C)cc1` (centres undefined), the inhibition is reported as 69.8% (active).
In the case of `Cc1sc2ncnc(NCCc3ccc(S(N)(=O)=O)cc3)c2c1C`, the inhibition is reported as 55.7% (active).
With `Cc1sc2ncnc(NCC(O)c3ccc([N+](=O)[O-])cc3)c2c1C` (centres undefined) the inhibition was 51.7% (active).
For `O=C(O)CSc1cc(NS(=O)(=O)c2ccc(Br)cc2)c2ccccc2c1O`, the inhibition was 57.2% (active).
With `O=S(=O)(Nc1cc(Sc2cccc3cccnc23)c(O)c2ccccc12)c1ccccc1` the inhibition was 95.9% (active).

First: COC(=O)C(C)Oc1ccc(-c2nccc(-c3cccs3)n2)cc1 (centres undefined)
Second: Oc1ccc(-c2nccc(-c3cccs3)n2)cc1
The inhibition of the first is higher: -13.1% for the first, -139% for the second.

Going from `O=C(c1cnccn1)N1CCc2c([nH]c3ccccc23)C1c1cccc(Cl)c1` (centres undefined) to `O=C(NC1CCCc2c1cnn2-c1ccccc1F)c1ccccn1` (centres undefined), the inhibition rises from -198% to -49.8%.

Compared with `CC(C)(C)c1ccc(S(=O)(=O)N2CCC(c3nc4ccc(Cl)cc4[nH]3)CC2)cc1`, `CC(=O)Nc1ccc(OS(=O)(=O)c2ccc(Cl)cc2)cc1` is higher in inhibition: -18.9% for the first, 12.5% for the second.

Compared with `Cc1nnsc1C(=O)NC1CCCc2c1cnn2-c1ccc(F)cc1F` (centres undefined), `Cc1nnsc1C(=O)NC1CCCc2c1cnn2-c1cc(F)cc(F)c1` (centres undefined) is lower in inhibition: 49.3% for the first, 21.9% for the second.

First: Cn1nccc1C(=O)NC1CCCc2c1cnn2-c1cc(F)cc(F)c1 (centres undefined)
Second: Cc1cc(C)cc(-n2ncc3c2CCCC3NC(=O)C2(C(N)=O)CC2)c1 (centres undefined)
The inhibition of the first is higher: 30.4% for the first, 7.2% for the second.

Compared with `Cc1cccc(-n2ncc3c2CCCC3NC(=O)C2CCOCC2)c1C` (centres undefined), `CCc1cccc(C)c1NC(=O)c1ccoc1C` is lower in inhibition: 41.8% for the first, 4.5% for the second.

Compared with `CC(=O)N/C(=C\c1ccc2c(c1)OCO2)C(=O)NC(C(=O)O)c1ccccc1` (centres undefined), `O=C(O)CSc1cc(NS(=O)(=O)c2cccc([N+](=O)[O-])c2)c2ccccc2c1O` is lower in inhibition: 19.8% for the first, 16.9% for the second.

First: Cc1cccc2sc(NC(=O)CSc3nnnn3C)nc12
Second: CC1(c2ccccc2)NC(=O)N(CC(=O)Nc2nnc(C3CC3)s2)C1=O (centres undefined)
The inhibition of the first is higher: -7% for the first, -9.7% for the second.

Compared with `O=C(CNC(=O)c1ccc(Oc2ccccc2)cc1)OC1CCCCC1=O` (centres undefined), `COc1ccc(-n2nc(C(=O)NCC(=O)N3CCN(Cc4ccccc4)CC3)c3ccccc3c2=O)cc1` is lower in inhibition: 10.8% for the first, -1.4% for the second.

Compared with `Cc1cccc(Nc2nc(N)nc(CSC(=S)N3CCOCC3)n2)c1`, `O=C(c1ccccc1)c1cc([N+](=O)[O-])ccc1N1CCOCC1` is higher in inhibition: -21.1% for the first, 5.9% for the second.

Compared with `Cc1ccc2nc(-c3ccc(O)c(O)c3)cn2c1`, `Cc1ccc2nc(-c3ccccc3)cn2c1` is higher in inhibition: -51.7% for the first, 26.7% for the second.

First: CCOC(=O)C1CCN(S(=O)(=O)c2c(C)n(C)c(=O)n(C)c2=O)CC1
Second: CCCCNC(=O)c1cn(CC)c2ccc(S(=O)(=O)N3CCCCCC3)cc2c1=O
The inhibition of the first is higher: -0.5% for the first, -6.4% for the second.

Going from `O=C1CC(N2CCN(C/C=C/c3ccccc3)CC2)C(=O)N1Cc1cccs1` (centres undefined) to `CN1CCN(C(=O)C2CC(=O)N(c3ccc(Cl)cc3)C2)CC1` (centres undefined), the inhibition falls from 7.5% to -8.8%.

Compared with `Cc1ccc(-c2nc(-c3ccccn3)no2)cc1Cl`, `COc1cccc(-c2nc(-c3ccccn3)no2)c1` is lower in inhibition: 47.8% for the first, -16.1% for the second.

Going from `c1ccc(-c2noc(-c3ccc4ccccc4c3)n2)nc1` to `c1ccc(-c2nc(-c3ccccn3)no2)cc1`, the inhibition falls from 45% to 20.1%.

Compared with `COc1cc(-c2nc(-c3ccccn3)no2)cc(OC)c1OC`, `c1ccc(-c2noc(-c3ccncc3)n2)nc1` is lower in inhibition: -18.2% for the first, -43.2% for the second.

Compared with `CCOC(=O)c1ccc2c(c1)nc(SCC(=O)c1ccco1)n2CC`, `CCN(CC)S(=O)(=O)c1ccc(C)c(NC(=O)/C=C/c2cccs2)c1` is lower in inhibition: 8.2% for the first, -13.1% for the second.

First: CN(C)CCNC(=O)c1cc2cc(Br)ccc2oc1=O
Second: Cc1ccc(Sc2ccc(NC(=O)CCl)cc2)cc1C
The inhibition of the first is lower: -0.6% for the first, 0.9% for the second.

Going from `COc1ccc(N/C(N)=N/c2nc(CSc3nnc(C)s3)cc(=O)[nH]2)cc1` to `COc1ccc(-n2c(Cc3cccn3C)nnc2SCC(=O)Nc2ccc3c(c2)OCCO3)cc1`, the inhibition rises from -37.9% to 6.8%.

First: O=C(CCl)Nc1ccccc1Sc1ccccc1
Second: O=C(Cc1ccc(Cl)cc1)Nc1ccccc1Sc1ccccc1
The inhibition of the first is lower: -24.6% for the first, 0.7% for the second.

Compared with `Cc1ccc(C)c(Sc2ccc(NC(=O)CCl)cc2)c1`, `Cc1cc(C)c(S(=O)(=O)Nc2cc(SCC(=O)O)c(O)c3ccccc23)cc1C` is higher in inhibition: -19.5% for the first, 29.2% for the second.

First: COc1ccccc1C1=NC(c2ccc(F)cc2)N=C1C (centres undefined)
Second: COc1ccc(/C=N/n2c(SC)nnc2-c2ccccc2)c(OC)c1OC
The inhibition of the first is higher: -33.6% for the first, -38.9% for the second.

Compared with `Cc1cc2ncn(C3CC(=O)N(C)C3=O)c2cc1C` (centres undefined), `COc1ccccc1C(CNc1ncnc2sc(C)c(C)c12)N(C)C` (centres undefined) is higher in inhibition: 10.1% for the first, 18.9% for the second.

First: CCCN1C2CCCC1CC(NC(=O)C1CCCCC1)C2 (centres undefined)
Second: CCOCC(=O)Nc1ccccc1C(=O)O
The inhibition of the first is lower: -3.5% for the first, 5.3% for the second.

Going from `CCCCCc1ccc(-c2ccc(/C=C/C(=O)O)cc2)nc1` to `CCCCCc1ccc(-c2ccc(/C=C/C(N)=O)cc2)nc1`, the inhibition rises from -82.7% to -57.2%.

Going from `Cc1sc2ncnc(NCC(c3ccccc3)N(C)C)c2c1C` (centres undefined) to `Cc1sc2ncnc(NCC(O)c3ccccc3)c2c1C` (centres undefined), the inhibition rises from 10.2% to 40.2%.

First: NS(=O)(=O)c1ccc(CCNc2ncnc3sccc23)cc1
Second: Cc1nc(NCCc2ccc(S(N)(=O)=O)cc2)c2c(C)c(C)sc2n1
The inhibition of the first is lower: 34.1% for the first, 45.1% for the second.

Compared with `Cc1sc2ncnc(N[C@@H](CCC(=O)O)C(=O)O)c2c1C`, `O=S(=O)(Nc1cc(Sc2ncn[nH]2)c(O)c2ccccc12)c1ccccc1` is higher in inhibition: 2.8% for the first, 19% for the second.

`O=S(=O)(Nc1cc(Sc2cccc3cccnc23)c(O)c2ccccc12)c1ccc(F)cc1` showed an inhibition of -2.1%.
